Test results reported in PubChem BioAssay (NCATS).
Inconclusive results are not listed. Activity calls are given as the source filed them. Calls follow the shape of the dose curve; as a rule, active = well fitted curve in the direction sought with a large enough effect; inconclusive = small, poorly fitted or top-dose-only effect, or another doubt; inactive = no such curve, though single readings can be large; an effect the other way counts as inactive or inconclusive.

Columns and labels:
[1] = molecular target: ATP-dependent 6-phosphofructokinase (Trypanosoma brucei brucei) (UniProt O15648); assay: qHTS Assay to Find Inhibitors of T. brucei phosphofructokinase: hit validation (AID 492961);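 also: luminescence reports ADP formed as PFK phosphorylates fructose-6-phosphate with ATP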
ATP-dependent 6-phosphofructokinase (Trypanosoma brucei brucei), sequence (O15648 whole entry, looked up): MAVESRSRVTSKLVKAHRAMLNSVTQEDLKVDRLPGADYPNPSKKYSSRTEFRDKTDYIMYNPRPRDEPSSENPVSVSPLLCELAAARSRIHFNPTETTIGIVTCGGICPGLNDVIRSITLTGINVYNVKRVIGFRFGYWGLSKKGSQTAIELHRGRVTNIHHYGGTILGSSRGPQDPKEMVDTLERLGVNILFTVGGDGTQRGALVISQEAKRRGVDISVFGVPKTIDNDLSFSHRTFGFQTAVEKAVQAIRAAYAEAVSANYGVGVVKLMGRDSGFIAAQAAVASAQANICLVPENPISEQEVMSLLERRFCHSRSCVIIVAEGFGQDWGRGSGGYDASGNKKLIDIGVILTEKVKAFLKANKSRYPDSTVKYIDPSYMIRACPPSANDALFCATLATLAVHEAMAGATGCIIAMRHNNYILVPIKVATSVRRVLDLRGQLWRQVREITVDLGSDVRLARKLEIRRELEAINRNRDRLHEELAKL
Outline: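 Compounds titrated; %activity normalized to 0x and 1x enzyme controls, curve-fitted. Readout: ADP-Glo luminescence after 45 min room-temperature reaction of 1.25 nM PFK, 0.1 mM ATP, 0.5 mM F6P, pH 8.0.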

AA1029 = assay: qHTS profiling for inhibitors of Plasmodium falciparum proliferation (AID 504749); also: nearly all actives have a fitted effect of over 60% in size; conditions: P. falciparum in erythrocytes, SYBR Green DNA, 72 h; series mostly up to 12.8 µM
Outline: (§1)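 Each compound contacts P. falciparum-infected red blood cells for 72 h at 37 C; lysis buffer (Tris, EDTA, saponin, Triton X, SYBR Green I) is added and fluorescence measured next morning; values normalized to controls.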

AS120 = assay: as above; conditions: P. falciparum in erythrocytes, SYBR Green DNA, 72 h; series mostly up to 28.7 µM
Outline: as §1

C2A = assay: as above; conditions: P. falciparum in erythrocytes, SYBR Green DNA, 72 h; series mostly up to 12.8 µM
Outline: as §1

CP185 = assay: as above; conditions: P. falciparum in erythrocytes, SYBR Green DNA, 72 h; series mostly up to 12.8 µM
Outline: as §1

CP201 = assay: as above; conditions: P. falciparum in erythrocytes, SYBR Green DNA, 72 h; series mostly up to 12.8 µM
Outline: as §1

CP250 = assay: as above; conditions: P. falciparum in erythrocytes, SYBR Green DNA, 72 h; series mostly up to 12.8 µM
Outline: as §1

CP252 = assay: as above; conditions: P. falciparum in erythrocytes, SYBR Green DNA, 72 h; series mostly up to 12.8 µM
Outline: as §1

CP256 = assay: as above; conditions: P. falciparum in erythrocytes, SYBR Green DNA, 72 h; series mostly up to 12.8 µM
Outline: as §1

CP265 = assay: as above; conditions: P. falciparum in erythrocytes, SYBR Green DNA, 72 h; series mostly up to 12.8 µM
Outline: as §1

CP286 = assay: as above; conditions: P. falciparum in erythrocytes, SYBR Green DNA, 72 h; series mostly up to 12.8 µM
Outline: as §1

CP291 = assay: as above; conditions: P. falciparum in erythrocytes, SYBR Green DNA, 72 h; series mostly up to 12.8 µM
Outline: as §1

CP305 = assay: as above; conditions: P. falciparum in erythrocytes, SYBR Green DNA, 72 h; series mostly up to 12.8 µM
Outline: as §1

CP329 = assay: as above; conditions: P. falciparum in erythrocytes, SYBR Green DNA, 72 h; series mostly up to 12.8 µM
Outline: as §1

CP335 = assay: as above; conditions: P. falciparum in erythrocytes, SYBR Green DNA, 72 h; series mostly up to 12.8 µM
Outline: as §1

DFO2036 = assay: as above; conditions: P. falciparum in erythrocytes, SYBR Green DNA, 72 h; series mostly up to 12.8 µM
Outline: as §1

SC27B = assay: as above; conditions: P. falciparum in erythrocytes, SYBR Green DNA, 72 h; series mostly up to 12.8 µM
Outline: as §1

TAB109 = assay: as above; conditions: P. falciparum in erythrocytes, SYBR Green DNA, 72 h; series mostly up to 12.8 µM
Outline: as §1

TAB113 = assay: as above; conditions: P. falciparum in erythrocytes, SYBR Green DNA, 72 h; series mostly up to 12.8 µM
Outline: as §1

TAB165 = assay: as above; conditions: P. falciparum in erythrocytes, SYBR Green DNA, 72 h; series mostly up to 12.8 µM
Outline: as §1

Measured: Potency

CN(N=O)C(=O)N[C@H]1[C@@H](O)[C@H](O)[C@H](CO)O[C@@H]1O
inactive: all assays above

CC(=O)N(CC(O)CN(C(C)=O)c1c(I)c(C(=O)NC[C@@H](O)CO)c(I)c(C(=O)NC[C@@H](O)CO)c1I)c1c(I)c(C(=O)NC[C@@H](O)CO)c(I)c(C(=O)NC[C@@H](O)CO)c1I
inactive: all assays above

CC(C)(O/N=C(\C(=O)N[C@@H]1C(=O)N2C(C(=O)[O-])=C(C[n+]3ccccc3)CS[C@@H]12)c1csc(N)n1)C(=O)O
inactive: all assays above

Cn1c(=O)c2c(ncn2C[C@@H](O)CO)n(C)c1=O
inactive: all assays above

O=C(O)/C=C\c1ccc(Cn2ccnc2)cc1
inactive: all assays above

COc1ccc(C[C@@H]2c3cc(OC)c(OC)cc3CC[N@+]2(C)CCC(=O)OCCCCCOC(=O)CC[N@@+]2(C)CCc3cc(OC)c(OC)cc3[C@H]2Cc2ccc(OC)c(OC)c2)cc1OC
inactive: all assays above

CO/N=C(/C(=O)NC1C(=O)N2C(C(=O)O)=C(CSc3nc(=O)c(O)nn3C)CSC12)c1csc(N)n1 (stereo not drawn)
not listed: [1]
inactive: all other assays above

O=c1[nH]cnc2c1ncn2C1OC(CO)C(O)C1O (stereo not drawn)
inactive: all assays above

C[N+]1(C)CCC[C@@H](OC(=O)C(O)(c2ccccc2)c2ccccc2)C1
inactive: all assays above

C/C=C\C(=O)N(CC)c1ccccc1C
inactive: all assays above

CC1(C)Oc2ccc(C#N)cc2[C@H](N2CCCC2=O)[C@H]1O
inactive: all assays above

CCN1C(=O)N[C@@H](c2ccccc2)C1=O
inactive: all assays above

C[C@@H](C(=O)O)c1ccc(C(=O)c2cccs2)cc1
inactive: all assays above

CC1(C)S[C@@H]2[C@H](NC(=O)[C@H](C(=O)O)c3ccsc3)C(=O)N2[C@H]1C(=O)O
not listed: [1]
inactive: all other assays above

CN[C@@H](CC(C)C)C(=O)N[C@@H]1C(=O)N[C@H](CC(N)=O)C(=O)N[C@@H]2C(=O)N[C@H]3C(=O)N[C@H](C(=O)N[C@H](C(=O)O)c4cc(O)cc(O)c4-c4cc3ccc4O)[C@H](O)c3ccc(c(Cl)c3)Oc3cc2cc(c3O[C@H]2O[C@@H](CO)[C@@H](O)[C@@H](O)[C@@H]2O[C@@H]2C[C@](C)(N)[C@H](O)[C@H](C)O2)Oc2ccc(cc2Cl)[C@@H]1O
inactive: all assays above

CN[C@@H]1[C@H](O[C@@H]2O[C@H](CO)[C@@H](N)[C@H](O)[C@@H]2O)O[C@H]2C[C@@H](N)[C@@H](O[C@H]3[C@@H](O)[C@H](O)[C@H](N)C[C@@H]3N)O[C@H]2[C@H]1O
inactive: all assays above

COc1c(O)cc2c(c1O)[C@@H]1O[C@@H](CO)[C@@H](O)[C@@H](O)[C@@H]1OC2=O
inactive: all assays above
